Bioassay records deposited in PubChem by National Center for Advancing Translational Sciences (NCATS).
Rows were chosen to be rich in hits. Some 12% of all compounds tested hit in one or more screens of this group.
Sfp inh: qHTS Assay for Inhibitors of Bacillus subtilis Sfp phosphopantetheinyl transferase (PPTase); 4'-phosphopantetheinyl transferase ffp (Bacillus subtilis), Q9F4F7; AID 1490, 2009; Biochemical Sfp PPTase activity, qHTS; Potency, µM, without a hit: largest response in the series, negative = inhibition, most hits filed as inhibitors; 310,000 tested, 3.5% active;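 also: the enzyme is Sfp with the accession as filed and its product quenches rhodamine fluorescence; 0% = enzyme reaction without inhibitor and -100% = no enzyme wells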
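Buffer: 50 mM Hepes-Na pH 7.6, 10 mM MgCl2, 0.01% Nonidet P-40, 0.01% BSA. Enzyme 15 nM, pre-exposed to compound 15 min; substrates then added and fluorescence change tracked over 30 min.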
L3MBTL1 inh: qHTS Assay for the Inhibitors of L3MBTL1. AlphaScreen L3MBTL1–H3K9me1 peptide binding. AID 485360, 2010. Lethal(3)malignant brain tumor-like protein 1 (Homo sapiens), Q9Y468. 230,000 tested, 0.66% active. Potency, µM (doses to about 57.1 µM), for inactives: at the top dose activity, negative = inhibition, hits mostly inhibitors; also: % is scaled to controls: 0 for no effect and ±100 for the full control effect; nearly all actives have a fitted effect of over 60% in size
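L3MBTL1 50 nM + b-AHA-H3(1-15)K9me1 75 nM, 30 min RT; compound added, 30 min RT; streptavidin donor/Ni-chelate acceptor beads 10 ug/mL each final, 30 min RT dark; AlphaScreen read.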
BAZ2B block: qHTS Assay for Inhibitors of BAZ2B | Bromodomain adjacent to zinc finger domain protein 2B (Homo sapiens), Q9UIF8 | AlphaScreen BAZ2B-H3K14Ac peptide displacement | Potency, µM (doses to about 114 µM), without a hit: at the top dose activity change, negative = inhibition, most hits filed as inhibitors | 360,000 tested, 4.4% active | AID 504333, 2011; also: % is scaled to controls: 0 for no effect and ±100 for the full control effect; nearly all actives have a fitted effect of over 60% in size
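Protein-peptide AlphaScreen: BAZ2B 50 nM, b-H3K14Ac 50 nM, 1x PBS pH 7.4 + 0.01% Tween-20. Preincubation 30 min RT; cpd 30 min RT (top 110 uM); beads 20 min RT, light-protected.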
HP1b chromo inh: HTS for Inhibitors of HP1-beta Chromodomain Interactions with Methylated Histone Tails | 390,000 tested, 0.56% active | Potency, µM (highest dose often 114 µM), for the others: top-dose activity change, negative = inhibition, usual class: inhibitors | Chromobox protein homolog 1 (Homo sapiens), P83916 | AID 540317, 2011 | AlphaScreen HP1-beta / biotin-H3K9me3 peptide binding; also: nearly all actives have a fitted effect of over 70% in size
Target sequence (P83916 whole entry, looked up): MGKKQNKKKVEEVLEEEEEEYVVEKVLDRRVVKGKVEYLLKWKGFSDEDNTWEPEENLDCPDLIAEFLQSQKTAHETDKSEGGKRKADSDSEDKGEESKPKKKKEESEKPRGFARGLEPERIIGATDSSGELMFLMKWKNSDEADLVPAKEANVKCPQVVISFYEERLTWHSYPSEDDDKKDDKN
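AlphaScreen: HP1-beta (50 nM) preformed 30 min with biotin-H3(1-18)K9me3 peptide (50 nM) in PBS pH 7.4, 0.01% Tween-20. Compound added for 30 min at RT, then streptavidin donor/nickel chelate acceptor beads (10 ug/mL) for 30 min.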
G9a inh: qHTS Assay for Inhibitors of Histone Lysine Methyltransferase G9a; G9a H3K9 monomethylation, AlphaScreen, 2 h; Potency, µM (series often up to 102 µM), for inactives: top-dose activity, negative = inhibition, usual class: inhibitors; 350,000 tested, 8.8% active; AID 504332, 2011; also: % is scaled to controls: 0 for no effect and ±100 for the full control effect; nearly all actives have a fitted effect of over 75% in size
Target sequence (Q96KQ7 913-1193 limits assumed): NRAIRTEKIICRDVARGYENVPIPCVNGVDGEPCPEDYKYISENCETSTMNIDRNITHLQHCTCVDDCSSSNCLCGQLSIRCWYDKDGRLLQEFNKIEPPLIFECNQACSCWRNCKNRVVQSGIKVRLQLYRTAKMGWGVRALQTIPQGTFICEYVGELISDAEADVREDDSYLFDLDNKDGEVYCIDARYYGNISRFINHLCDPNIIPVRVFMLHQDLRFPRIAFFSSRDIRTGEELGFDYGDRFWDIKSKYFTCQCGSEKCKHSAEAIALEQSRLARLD
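Signal arises when biotinylated H3K9 peptide, once monomethylated, bridges streptavidin donor and antibody-captured acceptor beads. Enzyme at 20 nM was preincubated 15 min with test compounds; peptide 500 nM and SAM 20 uM then reacted for 2 h.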
JMJD2A Tudor: qHTS Assay for Inhibitors of JMJD2A-Tudor Domain. Lysine-specific demethylase 4A (Homo sapiens), O75164. AlphaScreen JMJD2A-Tudor / H3K4me3 peptide binding. Potency, µM (top dose mostly 114 µM), for the others: at the top dose activity change, negative = inhibition, actives largely listed as inhibitors. 390,000 tested, 4.4% active. AID 504339, 2011; also: % is scaled to controls: 0 for no effect and ±100 for the full control effect; nearly all actives have a fitted effect of over 50% in size
* = called active by the depositor; [ ] = dose if it differs, or a comment. Calls follow the shape of the dose curve; as a rule, active = well fitted curve in the direction sought with a large enough effect; inconclusive = small, poorly fitted or top-dose-only effect, or another doubt; inactive = no such curve, though single readings can be large; an effect the other way counts as inactive or inconclusive. Potency is read from the fitted curve at half-maximal effect.

What do the screens show for `FC(F)(F)c1ccccc1-c1nc(N2CCOCC2)c2ccccc2n1`?
Sfp inh: 10%; G9a inh: 7%[0.501 µM]

How did COc1ccc(C(=O)Oc2ccc(C3NC(=O)c4c(sc5c4CCN(C)C5)N3)cc2OC)cc1 (stereo not drawn) do in these assays?
BAZ2B block: 7%; HP1b chromo inh: inconclusive; G9a inh: 26%[59 µM]; JMJD2A Tudor: 56µM*

Results for COc1ccc(CCn2c(C)cc(C(=O)COC(=O)c3cnc(C)cn3)c2C)cc1 ?
L3MBTL1 inh: -5%; BAZ2B block: inconclusive; HP1b chromo inh: 35%; G9a inh: 50µM*; JMJD2A Tudor: -31%

Results for CC1CCN(CC2CCN(C(=O)NCc3ccc(F)cc3)CC2)CC1 ?
BAZ2B block: 3%; HP1b chromo inh: 17%; G9a inh: 5%[59 µM]; JMJD2A Tudor: -9%

How did CC(C)Oc1ccc(C(CCN)C2CCCCC2)cc1 (stereo not drawn) do in these assays?
Sfp inh: inconclusive; BAZ2B block: 50µM*; HP1b chromo inh: 79µM*; G9a inh: 16µM*; JMJD2A Tudor: 22µM*

How did COc1cccc(C2C(C(=O)Nc3ccccc3)=C(C)Nc3nnnn32)c1OC (stereo not drawn) do in these assays?
BAZ2B block: 1%; HP1b chromo inh: 37%; G9a inh: 9%[59 µM]; JMJD2A Tudor: -14%

Results for O=C(c1ccco1)N1CCN(Cc2cccnc2)CC1 ?
Sfp inh: inconclusive; BAZ2B block: 25µM*; HP1b chromo inh: -45%; G9a inh: 3.5µM*; JMJD2A Tudor: 3.5µM*

Results for CSc1nnc(-c2ccco2)c(-c2ccco2)n1 ?
Sfp inh: 10µM*; BAZ2B block: 20µM*; HP1b chromo inh: inconclusive; G9a inh: inconclusive; JMJD2A Tudor: -7%[11.4 µM]

What do the screens show for `CCCc1[nH]nc2c1C(c1ccc(O)cc1OCC)C(C#N)=C(N)O2` (stereo not drawn)?
Sfp inh: 8%; L3MBTL1 inh: -4%; BAZ2B block: 79µM*; HP1b chromo inh: 5%; G9a inh: inconclusive; JMJD2A Tudor: -18%

Results for CC(=NNC(=S)Nc1cccc(Cl)c1)c1ccccn1 ?
HP1b chromo inh: inconclusive; JMJD2A Tudor: 25µM*

What do the screens show for `Cc1cc(N2CCCC2)ccc1/C=C1/C(=O)N(C)C(=S)N1C`?
Sfp inh: -10%; L3MBTL1 inh: -12%; BAZ2B block: 1.6µM*; HP1b chromo inh: inconclusive; G9a inh: 2.5µM*; JMJD2A Tudor: inconclusive

How did CCOC(=O)c1c(-c2ccccc2)oc2ccc(NS(=O)(=O)c3cc(C)c(C)cc3C)cc12 do in these assays?
BAZ2B block: -1%; HP1b chromo inh: 38%; G9a inh: -5%[59 µM]; JMJD2A Tudor: -29%

What do the screens show for `Cn1c(C(=O)Nc2ccc3c(c2)OCO3)cc2sccc21`?
Sfp inh: -5%; L3MBTL1 inh: -2%; BAZ2B block: -38%; HP1b chromo inh: -18%; G9a inh: 32µM*; JMJD2A Tudor: inconclusive

Results for COc1ccc(Nc2nc(-c3ccc4c(c3)NC(=O)CO4)cs2)cc1 ?
Sfp inh: -12%; L3MBTL1 inh: 0%; BAZ2B block: -26%; HP1b chromo inh: inconclusive; G9a inh: 45µM*; JMJD2A Tudor: inconclusive

How did O=C(Nc1ccc(Cl)cc1F)c1cc(S(=O)(=O)NCc2ccc3c(c2)OCO3)ccc1F do in these assays?
BAZ2B block: -1%; HP1b chromo inh: 5%; G9a inh: -26%[59 µM]; JMJD2A Tudor: -24%

How did Nc1c(-c2ccccc2)cnn1-c1cccc(Cl)c1 do in these assays?
Sfp inh: 4%; BAZ2B block: 1%; HP1b chromo inh: 35%; G9a inh: 9%; JMJD2A Tudor: 3%

What do the screens show for `O=C(CC1C(=O)NCCN1Cc1ccccc1C(F)(F)F)NC1CCCCCC1` (stereo not drawn)?
Sfp inh: -4%; BAZ2B block: -8%[57.1 µM]; HP1b chromo inh: 50%; G9a inh: 45µM*; JMJD2A Tudor: -23%

What do the screens show for `S=c1nc(-c2sccc2OCc2ccc(Cl)cc2Cl)[nH][nH]1`?
Sfp inh: inconclusive; L3MBTL1 inh: -19%; BAZ2B block: inconclusive; HP1b chromo inh: -14%; G9a inh: 45µM*; JMJD2A Tudor: -8%[11.4 µM]

Results for Cn1cccc1-c1cc(C(=O)N/N=C/c2cccc(O)c2)[nH]n1 ?
Sfp inh: -18%; BAZ2B block: 45µM*; HP1b chromo inh: inconclusive; G9a inh: 45µM*; JMJD2A Tudor: inconclusive

What do the screens show for `CC(=O)N1CCCc2cc(S(=O)(=O)N3CCC(C(=O)Nc4c(C)cccc4C)CC3)ccc21`?
BAZ2B block: 5%; HP1b chromo inh: 14%[57 µM]; G9a inh: 16%[59 µM]; JMJD2A Tudor: -7%

Results for Cc1ccccc1CSc1nc(-c2cccc(F)c2)nc2c1Cc1c(CO)cnc(C)c1O2 ?
BAZ2B block: -12%; HP1b chromo inh: 33%; G9a inh: -9%[59 µM]; JMJD2A Tudor: -5%

What do the screens show for `CC1(C)O[C@@H]2[C@H](O1)[C@@H](COS(=O)(=O)O)O[C@H]2n1cnc2c(N)ncnc21`?
L3MBTL1 inh: 7%; BAZ2B block: -10%; G9a inh: -11%[2.33 µM]

How did O=C(COC(=O)c1cncc(Br)c1)Nc1nnc(-c2ccccc2)o1 do in these assays?
HP1b chromo inh: 25%; JMJD2A Tudor: 50µM*

What do the screens show for `O=C1CC(Sc2nnc(-c3ccccc3)o2)C(=O)N1c1ccccc1` (stereo not drawn)?
Sfp inh: 22µM*; L3MBTL1 inh: -8%[11.4 µM]; BAZ2B block: 10%; HP1b chromo inh: 3%; G9a inh: inconclusive; JMJD2A Tudor: -8%

Results for COc1ccc(NC(=O)N2CCc3nc(-c4ccc(OC)cc4C)c4c(c3C2)CO[C@@H](c2ccccc2)C4)cc1 ?
Sfp inh: 0%
